# PubChem BioAssay (NCATS)
# Inconclusive results are not listed. A call without a number means that no potency is given here. A number with no mark means an inactive call. Calls of active or inactive are those of the source. The call rests on the fitted dose curve; in most records, active means well fitted curve in the direction sought with a large enough effect; inconclusive means small, poorly fitted or top-dose-only effect, or another doubt; inactive means no such curve, though single readings can be large; an effect the other way counts as inactive or inconclusive.
# Tests used:
# [1] = tested on: Zika virus NS2B-NS3 protease (unlinked complex); assay: Primary screen GU Rhodamine qHTS for Zika virus inhibitors: Unlinked NS2B-NS3 protease assay (AID 1347159); further: nearly all actives have a fitted effect of over 60% in size
# In short: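 Buffer 10 mM Tris-HCl pH 8.0, 0.01% Tween 20. Unlinked protease 25 nM; compound preincubation 15 min, RT, protected from light. Substrate Rhod110, 1.5 microM; ~15% conversion in 15 min.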
# [2] = tested on: Zika virus NS2B-NS3 protease (linked construct); assay: Primary screen NINDS Rhodamine qHTS for Zika virus inhibitors (AID 1347160); further: nearly all actives have a fitted effect of over 55% in size
# In short: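 Aprotinin served as in-plate control. Conditions: 25 nM linked NS2B-NS3, pH 8.0 Tris buffer, titrated compounds, 15 min preincubation and 15 min reaction with 1.5 microM Rhod110 substrate at room temperature.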
# [3] = qHTS to identify inhibitors of the type 1 interferon - major histocompatibility complex class I in skeletal muscle: primary screen against the NCATS Pharmaceutical Collection (AID 1347407);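 further: luminescence of HiBiT knocked into endogenous HLA-B as interferon-induced MHC class I level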; further: potency means the concentration at half of the fitted maximal effect
# In short: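 Cells were seeded with 4 ng/ml IFN-beta, incubated 1 h, then dosed with compounds over eight 1:5 steps up to 46 uM final. After 24 h at 37 C, HiBiT lytic reagent was added and luminescence read after 10 min lysis in the dark.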
# [4] = target: Lysine-specific demethylase 5B (Homo sapiens) (UniProt Q9UGL1); assay: Optimization screen for KDM5B Histone Demethylases FDH coupled qHTS against the LOPAC library (AID 1347166)
# Lysine-specific demethylase 5B (Homo sapiens), sequence (Q9UGL1 whole entry, looked up): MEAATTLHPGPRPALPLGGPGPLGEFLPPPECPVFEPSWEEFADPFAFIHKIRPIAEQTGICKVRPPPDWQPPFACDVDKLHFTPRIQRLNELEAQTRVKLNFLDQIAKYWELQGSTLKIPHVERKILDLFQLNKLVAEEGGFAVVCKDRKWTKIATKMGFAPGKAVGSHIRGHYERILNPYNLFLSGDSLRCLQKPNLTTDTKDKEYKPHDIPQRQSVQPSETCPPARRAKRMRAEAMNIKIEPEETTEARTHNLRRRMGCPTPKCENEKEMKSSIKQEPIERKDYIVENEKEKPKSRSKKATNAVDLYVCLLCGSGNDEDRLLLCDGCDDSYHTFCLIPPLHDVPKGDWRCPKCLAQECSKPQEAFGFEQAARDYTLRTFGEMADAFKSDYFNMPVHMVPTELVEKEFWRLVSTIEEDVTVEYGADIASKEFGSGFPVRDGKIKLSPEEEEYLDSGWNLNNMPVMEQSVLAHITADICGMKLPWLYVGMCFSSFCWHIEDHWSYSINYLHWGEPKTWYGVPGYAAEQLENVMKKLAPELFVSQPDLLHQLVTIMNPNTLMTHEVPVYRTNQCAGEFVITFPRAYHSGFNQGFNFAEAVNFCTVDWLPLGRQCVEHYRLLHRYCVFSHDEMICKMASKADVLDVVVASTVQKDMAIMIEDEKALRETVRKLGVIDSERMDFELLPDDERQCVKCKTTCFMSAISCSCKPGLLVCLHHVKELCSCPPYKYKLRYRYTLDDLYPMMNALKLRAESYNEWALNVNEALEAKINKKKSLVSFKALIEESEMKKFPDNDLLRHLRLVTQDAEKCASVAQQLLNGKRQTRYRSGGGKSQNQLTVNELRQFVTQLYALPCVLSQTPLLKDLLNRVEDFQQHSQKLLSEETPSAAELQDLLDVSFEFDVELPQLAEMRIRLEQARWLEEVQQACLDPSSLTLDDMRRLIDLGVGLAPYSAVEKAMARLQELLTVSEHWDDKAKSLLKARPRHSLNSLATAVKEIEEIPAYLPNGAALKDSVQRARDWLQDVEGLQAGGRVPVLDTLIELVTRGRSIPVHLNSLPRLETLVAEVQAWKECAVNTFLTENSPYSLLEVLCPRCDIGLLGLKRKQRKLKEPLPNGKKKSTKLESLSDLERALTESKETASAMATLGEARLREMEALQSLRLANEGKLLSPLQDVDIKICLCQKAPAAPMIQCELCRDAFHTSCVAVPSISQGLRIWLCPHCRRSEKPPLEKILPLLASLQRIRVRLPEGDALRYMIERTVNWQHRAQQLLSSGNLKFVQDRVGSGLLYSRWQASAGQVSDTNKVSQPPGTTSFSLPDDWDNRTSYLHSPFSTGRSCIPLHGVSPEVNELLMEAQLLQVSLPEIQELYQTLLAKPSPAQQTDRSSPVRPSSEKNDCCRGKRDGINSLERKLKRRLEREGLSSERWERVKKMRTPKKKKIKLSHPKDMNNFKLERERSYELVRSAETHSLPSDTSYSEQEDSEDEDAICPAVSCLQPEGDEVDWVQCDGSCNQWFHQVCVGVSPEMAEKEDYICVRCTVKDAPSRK
# In short: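 KDM5BDeltaAP (200nM final) in 50mM HEPES pH 7.5, 0.01% Tween-20 was preincubated with compound for 10 min at room temperature. A substrate mix of 12.5uM H3K4Me3, 25uM a-ketoglutarate, ascorbate, Fe2+, NAD+ and formaldehyde dehydrogenase was then added. NADH fluorescence (340/450 nm) was read initially and after 30 min.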
# [5] = ZIKV-mCherry secondary qHTS for Zika virus inhibitors (AID 1347158); further: top concentration of the series differs between compounds
# In short: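 Compounds were tested in Vero monkey kidney cells infected with recombinant mCherry-expressing Zika virus at MOI 1 for 48-72 h at 37 °C. Fixed cells were nuclear-stained and imaged, and infection rate was taken as the fraction of mCherry-positive cells.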
# [6] = tested on: Zika virus NS2B-NS3 protease (linked); assay: 384 well plate NINDS AMC confirmatory qHTS for Zika virus inhibitors (AID 1347163); further: nearly all actives have a fitted effect of over 50% in size; further: potency means the concentration at half of the fitted maximal effect;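 on activity change, negative = inhibition: linked protease at 5 30 or 60 nM final depending on run; fluorescence of AMC released from Ac-VKTGKR-AMC peptide cleaved by the protease; top concentration of the series differs between compounds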
# In short: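 Fluorescence at 355/460 nm was read after 25 minutes of cleavage of 30 microM Ac-VKTGKR-AMC at room temperature, in the dark. Before substrate addition, compounds (up to 1 mM final) sat ~15 minutes with 5, 30 or 60 nM linked protease. Signals were normalized to no-enzyme and no-inhibitor wells.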
# [7] = HepG2 cells viability qHTS for Zika virus inhibitors (AID 1347168); further: potency means the concentration at half of the fitted maximal effect
# In short: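 Luminescent ATP readout (CellTiter Glo) after 30 min at 37 degrees C gives viability; cells in DMEM + 4% FBS were treated 24 to 48 hours with compound, following overnight attachment.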
# [8] = Confirmatory screen NINDS Rhodamine qHTS for Zika virus inhibitors (AID 1347161); further: nearly all actives have a fitted effect of over 60% in size; further: potency means the concentration at half of the fitted maximal effect;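 on activity change, negative = inhibition: purified Zika NS2B-NS3 protease with linked NS2B cofactor domain and Rhodamine110 peptide substrate; series mostly up to about 110 µM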
# In short: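 Each compound, titrated, sat 15 min with 25 nM linked protease before 1.5 microM Rhodamine110 substrate went in. Fluorescence gain over the next 15 min, in pH 8.0 Tris with Tween 20, gave Hill-fitted curves.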
# [9] = Confirmatory screen GU Rhodamine qHTS for Zika virus inhibitors qHTS (AID 1347157); conditions: purified enzyme assay, Rhodamine110 substrate fluorescence, 15 min; further: potency means the concentration at half of the fitted maximal effect; nearly all actives have a fitted effect of over 70% in size
# In short: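 A qHTS format was used, with compound concentrations ranging up to 114 microM. Each compound was preincubated with 25 nM NS2B-NS3 protease, and the substrate was then added at 1.5 microM. Curves were fitted with a 4-parameter Hill model.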
# [10] = tested on: Zika virus NS2B-NS3 protease (linked construct); assay: 384 well plate NINDS Rhodamine confirmatory qHTS for Zika virus inhibitors (AID 1347164); further: nearly all actives have a fitted effect of over 65% in size; further: potency means the concentration at half of the fitted maximal effect; on activity change, negative = inhibition: top concentration of the series differs between compounds
# In short: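 Compounds are incubated about 15 minutes with linked protease (5, 30 or 60 nM final). Rhodamine 110-tagged Ac-LKRR substrate (10 microM final) is added and fluorescence measured after 25 minutes.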
compound,measurement,setting,value
CCN(CCO)CCCC(C)Nc1ccnc2cc(Cl)ccc12 (centres undefined),"activity change, negative = inhibition",[1],15.4% [at 11.5 µM]
same,"activity change, negative = inhibition",[2],-6.84% [at 4.91 µM]
same,"activity change, negative = inhibition",[3],-5.56% [at 3.83 µM]
COc1cc(Nc2c(C#N)cnc3cc(OCCCN4CCN(C)CC4)c(OC)cc23)c(Cl)cc1Cl,Potency,[1],inactive
same,Potency,[2],inactive
same,Potency,[3],7.45 µM (active)
CC(=O)O[C@H]1C(=O)[C@@]2(C)C([C@H](OC(=O)c3ccccc3)[C@]3(O)C[C@H](OC(=O)[C@H](O)[C@@H](NC(=O)c4ccccc4)c4ccccc4)C(C)=C1C3(C)C)[C@]1(OC(C)=O)CO[C@@H]1C[C@@H]2O (some centres undefined),Potency,[1],inactive
same,Potency,[2],inactive
same,outcome,[4],inactive
COc1cc2c(N3CCN(C(=O)Nc4ccc(OC(C)C)cc4)CC3)ncnc2cc1OCCCN1CCCCC1,Potency,[1],inactive
same,Potency,[2],inactive
Cc1nc(Nc2ncc(C(=O)Nc3c(C)cccc3Cl)s2)cc(N2CCN(CCO)CC2)n1,Potency,[5],inactive
same,Potency,[1],inactive
same,Potency,[2],inactive
same,Potency,[6],inactive
same,Potency,[7],79.4 µM (active)
COc1cc2c(cc1OC)C1CC(=O)C(CC(C)C)CN1CC2 (centres undefined),Potency,[8],inactive
same,Potency,[7],inactive
O=C(O)c1cccc(-c2noc(-c3ccccc3F)n2)c1,Potency,[1],inactive
same,Potency,[2],inactive
same,Potency,[3],inactive
COc1ccccc1N1CCN(CCN(C(=O)C2CCCCC2)c2ccccn2)CC1,Potency,[1],inactive
same,Potency,[2],inactive
same,outcome,[4],inactive
Cc1cc2c(s1)Nc1ccccc1N=C2N1CCN(C)CC1,Potency,[1],inactive
same,Potency,[2],inactive
same,Potency,[3],inactive
COc1ccc(C2(C#N)CCC(C(=O)O)CC2)cc1OC1CCCC1 (centres undefined),Potency,[1],inactive
same,Potency,[2],inactive
CCCS(=O)c1ccc2nc(NC(=O)OC)[nH]c2c1 (centres undefined),Potency,[2],inactive
same,Potency,[3],inactive
CN(c1nccc(=O)[nH]1)C1CCN(c2nc3ccccc3n2Cc2ccc(F)cc2)CC1,Potency,[2],inactive
same,Potency,[3],inactive
CN(C)C(=O)[C@H](O)[C@H](Cc1ccccc1)NC(=O)c1cc2cc(Cl)ccc2[nH]1,Potency,[1],inactive
same,Potency,[2],inactive
same,Potency,[7],inactive
Cc1ccc(NC(=O)c2ccc(CN3CCN(C)CC3)cc2)cc1Nc1nccc(-c2cccnc2)n1,Potency,[1],inactive
same,Potency,[2],inactive
CC(C)C[C@H](NC(=O)[C@H](Cc1ccccc1)NC(=O)c1cnccn1)B(O)O,Potency,[1],inactive
same,Potency,[2],inactive
same,Potency,[7],0.0466 µM (active)
same,Potency,[3],0.0745 µM (active)
O=c1c(O)c(-c2ccc(O)cc2O)oc2cc(O)cc(O)c12,Potency,[9],20 µM (active)
same,Potency,[5],inactive
same,Potency,[8],12.6 µM (active)
same,Potency,[6],141 µM (active)
same,Potency,[10],50.1 µM (active)
Cc1nc(-c2ccc(OCC(C)C)c(C#N)c2)sc1C(=O)O,Potency,[8],31.2 µM (active)
COc1c2occc2cc2ccc(=O)oc12,Potency,[10],inactive
